# According to PubChem BioAssay AID710 (SRMLSC, 2007):
# Screen size: about 98,000 compounds; about 150 (0.15%) were called active. What follows is part of a selection rich in actives, with near analogues and random picks from the rest. Unmarked numbers belong to inactive results.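 How the source made its calls: active means growth inhibition above about 50% at one test dose (limit read from the data); inactive means the rest.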
# Test: growth inhibitors of wild-type E. coli, primary screen, strain BW25113, expanded library, OD600 (AID 710);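 further: growth measured after 20 h incubation at 37 °C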
# Settings: OD600 absorbance, at 100 µM, stronger effect = higher value
row,SMILES,growth inhibition
1,COc1ccc(C(C#N)Nc2ccccc2C)cc1 (centres undefined),5%
2,CCCCn1c(=S)[nH]c2cc(S(=O)(=O)N3CCCCC3)ccc21,2%
3,CCOc1ccc(S(=O)(=O)Nc2nc3cc(OC)ccc3s2)cc1,-6%
4,COc1ccccc1NC(=O)c1ccc2nc(N3C(=O)CCC3=O)sc2c1,0%
5,COc1ccc(Nc2nc(-c3ccccc3)cs2)cc1,-6%
6,COc1ccc(-c2cn(-c3ccc(C)cc3)c(=O)n2CC(=O)Nc2ccc(OC)c(OC)c2)cc1,-4%
7,Cc1ccc(CNC(=O)COc2ccc(S(=O)(=O)NC(C)C)cc2)cc1,0%
8,COc1cccc(NC(=O)c2nn(C34CC5CC(CC(C5)C3)C4)cc2[N+](=O)[O-])c1,-6%
9,C=CCN(C(=O)Cn1ncc2c1-c1cc(C)ccc1OC2)c1ccccc1,5%
10,Cc1cc2c(cc1C)N(C(=O)CN1C(=O)c3ccccc3C1=O)C(C)(C)c1ssc(=S)c1-2,-26%
11,CCOC(=O)C1=C(CN2CCc3ccccc32)NC(=O)NC1c1ccc(Cl)cc1 (centres undefined),-2%
12,CNC(=O)c1c(NC(NC(=O)c2ccco2)C(=O)c2ccc(Cl)cc2)sc2c1CCCC2 (centres undefined),-6%
13,Cc1cc(OC(=O)c2c(Cl)cccc2Cl)nc(C)n1,5%
14,Cc1ccc(Sc2cc(N3CCOCC3)nc(-c3ccccc3)n2)cc1,-9%
15,CCOC(=O)C(=CNc1cccc(C)n1)C(=O)OCC,-6%
16,Cc1cccc(NC(=O)CSc2nc3c(c(=O)[nH]2)CCCC3)c1C,3%
17,Clc1ccc(-c2nnc(-c3ccccc3)nc2N2CCSCC2)cc1,-24%
18,Cc1ccc(C2CC2C(=O)NN)cc1 (centres undefined),-12%
19,O=C(NCC1CCCO1)/C(=C\c1ccco1)NC(=O)c1ccccc1 (centres undefined),-5%
20,Cc1cc([N+](=O)[O-])ccc1NCc1cccc([N+](=O)[O-])c1,-11%
21,Cc1nn(C)c(Oc2ccc(Cl)cc2)c1C=O,-1%
22,CCCCNC(=O)OC(C)CNC(=O)OC (centres undefined),10%
23,N#C/C(=C(/O)COc1cccc2ccccc12)c1nc2ccccc2[nH]1,-8%
24,COC(=O)c1ccccc1Oc1c(F)c(F)nc(N2CCOCC2)c1F,7%
25,CN=C1S/C(=C\c2ccc(Sc3ccc(Cl)cc3)o2)C(=O)N1C,-20%
26,CCOC(=O)c1nn(-c2cccc(C)c2)cc1C(=O)c1ccccc1,5%
27,CNC(=S)NNC(=O)c1sccc1OCc1ccccc1,-7%

row,SMILES,growth inhibition
1,Cc1ccc(C(=O)N2CCN(C(=O)N3CCOCC3)CC2)cc1,0%
2,CCCCCOC(=O)c1ccc(N2C(=O)C3C4C=CC(C4)C3C2=O)cc1 (centres undefined),-5%
3,COc1ccccc1NC(=O)COc1ccc(C(=O)OCC(=O)N(C(C)C)C(C)C)cc1OC,-6%
4,O=C(O)CSCC(=O)Nc1cccc(C(F)(F)F)c1,3%
5,COc1ccccc1N(C)S(=O)(=O)c1ccc(C(=O)N2CCC(C(N)=O)CC2)cc1,3%
6,Cc1ccc(Oc2ccc3c(c2)C(=O)N(c2cccc4cccnc24)C3=O)cc1,3%
7,CCCNC(=O)c1c(N)n(-c2ccc(S(N)(=O)=O)cc2)c2nc3ccccc3nc12,-1%
8,CC1CC(C)CN(C/C=C/c2ccccc2[N+](=O)[O-])C1 (centres undefined),-1%
9,O=c1c2ccccc2c(-c2ccc(Br)cc2)nn1Cc1ccccc1,-14%
10,Cc1cc(C)c2c(-n3cccc3)c(C(=O)NNS(=O)(=O)c3ccc(F)cc3)sc2n1,16%
11,CCSc1nc(-c2ccc(OC)cc2)cc(-c2ccc(OC)cc2)c1C#N,-14%
12,Cc1ccc(N(CC(=O)Nc2cccc(N(C)S(C)(=O)=O)c2)S(C)(=O)=O)cc1,-5%
13,O=C(CN(c1ccccc1)S(=O)(=O)c1ccc(Cl)cc1)Nc1ccccc1C(=O)N1CCCC1,-17%
14,Brc1ccc(OCCn2ccnc2)cc1,55% (active)
15,COc1cccc(N(CC(=O)NCCSc2ccccn2)S(C)(=O)=O)c1,-2%
16,CCN1CCN(c2ccc([N+](=O)[O-])cc2C(=O)c2ccc(Cl)cc2)CC1,8%
17,CSCCC(C(=O)NC1=NCCS1)N1C(=O)c2ccccc2C1=O (centres undefined),-1%
18,Cc1cc(NC(=O)CS(=O)(=O)c2cn(C)c3ccccc23)no1,0%
19,Cc1ccccc1OC/C(O)=C(\C#N)c1nc2ccccc2[nH]1,-10%
20,CCC(=O)NC(NCC1CCCO1)C(Cl)(Cl)Cl (centres undefined),3%
21,COC(=O)c1ccc(NC(=O)c2ccccc2NS(=O)(=O)c2ccccc2)cc1,4%
22,CCCCNc1ccc(C(=O)Nc2cccc(C)n2)cc1[N+](=O)[O-],4%
23,COc1ccc(S(=O)(=O)Nc2ccc(F)cc2)c(C)c1C,11%
24,CC(C)(C)Cc1nnc(NC(=O)c2cc(-c3ccccc3)nc3ccccc23)s1,-12%
25,OC(COc1ccc2c(c1)CCC2)CN1CCN(c2cccc(Cl)c2)CC1 (centres undefined),0%
26,Cc1cc(C)c2cc(CN(Cc3nnnn3Cc3ccc(F)cc3)C3CCCC3)c(=O)[nH]c2c1,-11%
27,CCOc1ccc(C(=O)NC(C(=O)NCc2ccccn2)C(C)C)cc1 (centres undefined),-6%
